Test results published in PMC11062922 (Nature Chemical Biology, 2023).
Where two headings read alike, the source gives them in different places.

What was measured:
Set-up in all cases: species or system human, MV4-11 + K-562 + COLO205 + SK-N-BE2 + OVCAR-8
DDR1 = conditions: read-out: apparent Kd; compound concentrations:100 nM and 1000 nM (sheet 'Samples'); n = 1
DDR2 = conditions: read-out: apparent Kd; compound concentrations:100 nM and 1000 nM (sheet 'Samples'); n = 1
FLT3 = conditions: read-out: apparent Kd, n = 1
MAP2K1 = conditions: read-out: apparent Kd; compound concentrations:100 nM and 1000 nM (sheet 'Samples'); n = 1
NQO1 = conditions: read-out: apparent Kd; compound concentrations:100 nM and 1000 nM (sheet 'Samples'); n = 1
PIK3C3 = conditions: read-out: apparent Kd; compound concentrations:100 nM and 1000 nM (sheet 'Samples'); n = 1
PIK3CD = conditions: read-out: apparent Kd; compound concentrations:100 nM and 1000 nM (sheet 'Samples'); n = 1
RIOK2 = conditions: read-out: apparent Kd; compound concentrations:100 nM and 1000 nM (sheet 'Samples'); n = 1
SMC4 = conditions: read-out: apparent Kd; compound concentrations:100 nM and 1000 nM (sheet 'Samples'); n = 1
JAK2 = conditions: read-out: apparent Kd; compound concentrations:100 nM and 1000 nM (sheet 'Samples'); n = 1
PIK3CA = conditions: read-out: apparent Kd, n = 1
RET = conditions: read-out: apparent Kd, n = 1
CSNK2A1;CSNK2A3 = conditions: read-out: apparent Kd, compound concentrations: 100 nM and 1000 nM (sheet 'Samples'), n = 1
CSNK2A2 = conditions: read-out: apparent Kd; compound concentrations: 100 nM and 1000 nM (sheet 'Samples'), CATDS: 0.185061390376627; n = 1
FECH = conditions: read-out: apparent Kd; compound concentrations: 100 nM and 1000 nM (sheet 'Samples'), CATDS: 0.167574298527637; n = 1
NQO2 = conditions: read-out: apparent Kd; compound concentrations: 100 nM and 1000 nM (sheet 'Samples'), CATDS: 0.179467556500614; n = 1
GAK = conditions: read-out: apparent Kd, compound concentrations: 100 nM and 1000 nM (sheet 'Samples'), n = 1
MAPK9 = conditions: read-out: apparent Kd, compound concentrations: 100 nM and 1000 nM (sheet 'Samples'), n = 1
TTK = conditions: read-out: apparent Kd; compound concentrations: 100 nM and 1000 nM (sheet 'Samples'), CATDS: 0.21902937280851401; n = 1
CSNK1D = conditions: read-out: apparent Kd; compound concentrations: 100 nM and 1000 nM (sheet 'Samples'), CATDS: 6.2224670805274301E-2; n = 1
GSK3B = conditions: read-out: apparent Kd; compound concentrations: 100 nM and 1000 nM (sheet 'Samples'), CATDS: 7.0776673864894807E-2; n = 1
MAPK10 = conditions: read-out: apparent Kd; compound concentrations: 100 nM and 1000 nM (sheet 'Samples'), CATDS: 9.6929032938047402E-2; n = 1
MAPK14 = conditions: read-out: apparent Kd; compound concentrations: 100 nM and 1000 nM (sheet 'Samples'), CATDS: 8.8284377097412201E-2; n = 1
MAPKAPK2 = conditions: read-out: apparent Kd; compound concentrations: 100 nM and 1000 nM (sheet 'Samples'), CATDS: 6.8776353647753294E-2; n = 1
NLK = conditions: read-out: apparent Kd; compound concentrations: 100 nM and 1000 nM (sheet 'Samples'), CATDS: 6.7080565702130196E-2; n = 1
PRKD2 = conditions: read-out: apparent Kd; compound concentrations: 100 nM and 1000 nM (sheet 'Samples'), CATDS: 7.4575323464079593E-2; n = 1
PRKD3 = conditions: read-out: apparent Kd; compound concentrations: 100 nM and 1000 nM (sheet 'Samples'), CATDS: 5.9438089075158997E-2; n = 1
ZAK = conditions: read-out: apparent Kd; compound concentrations:100 nM and 1000 nM (sheet 'Samples'); n = 1
[1] = compound concentrations:100 nM and 1000 nM (sheet 'Samples')

COC(=O)Nc1nc2ccc(Oc3ccc(CC(=O)Nc4cc(C(F)(F)F)ccc4F)cc3)cc2[nH]1 [GW680903X]
potency estimated from few doses (DDR1): 257 nM
potency estimated from few doses (DDR2): 404 nM
potency estimated from few doses (FLT3; [1]): 713 nM
potency estimated from few doses (MAP2K1): 2320 nM
potency estimated from few doses (NQO1): 2020 nM
potency estimated from few doses (PIK3C3): 1510 nM
potency estimated from few doses (PIK3CD): 104 nM
potency estimated from few doses (RIOK2): 1760 nM
potency estimated from few doses (SMC4): 1910 nM

CN1CCN(CCNc2nc3cc(Oc4ccc(NC(=O)Nc5cc(C(F)(F)F)ccc5F)cc4)ccc3[nH]2)CC1.CN1CCN(CCNc2nc3cc(Oc4ccc(NC(=O)Nc5cc(C(F)(F)F)ccc5F)cc4)ccc3[nH]2)CC1.Cl.Cl [GW768504A]
potency estimated from few doses (DDR1): 584 nM
potency estimated from few doses (JAK2): 634 nM
potency estimated from few doses (PIK3CA; [1]): 230 nM
potency estimated from few doses (PIK3CD): 97.4 nM
potency estimated from few doses (RET; [1]): 1080 nM

O=C1N=C(NCCc2ccc(Br)cc2)S/C1=C\c1ccc2ncccc2c1 [RO4508334-000]
potency estimated from few doses (CSNK2A1;CSNK2A3; CATDS: 0.17522676424385999): 1740 nM
potency estimated from few doses (CSNK2A2): 1520 nM
potency estimated from few doses (FECH): 1950 nM
potency estimated from few doses (FLT3; compound concentrations: 100 nM and 1000 nM (sheet 'Samples'), CATDS: 0.42553970171458699): 345 nM
potency estimated from few doses (NQO2): 1640 nM

CNc1nc(Nc2ccc(C(=O)N3CCOCC3)cc2OC)ncc1Cl [HG-10-102-01]
potency estimated from few doses (CSNK2A1;CSNK2A3; CATDS: 0.22184782024324001): 2220 nM
potency estimated from few doses (GAK; CATDS: 0.30476726939930399): 1180 nM
potency estimated from few doses (MAPK9; CATDS: 0.27430209396639399): 1430 nM
potency estimated from few doses (TTK): 2290 nM

Cc1ccc2c(-c3ccnc(Nc4cccc(C(F)(F)F)c4)n3)c(-c3ccccc3)nn2n1 [GW829906X]
potency estimated from few doses (CSNK1D): 2130 nM
potency estimated from few doses (GAK; CATDS: 0.103213597019934): 606 nM
potency estimated from few doses (GSK3B): 1440 nM
potency estimated from few doses (MAPK10): 688 nM
potency estimated from few doses (MAPK14): 839 nM
potency estimated from few doses (MAPK9; CATDS: 0.22651523139433999): 165 nM
potency estimated from few doses (MAPKAPK2): 1560 nM
potency estimated from few doses (NLK): 1680 nM
potency estimated from few doses (PIK3CA; compound concentrations: 100 nM and 1000 nM (sheet 'Samples'), CATDS: 0.21860301841360499): 174 nM
potency estimated from few doses (PRKD2): 1250 nM
potency estimated from few doses (PRKD3): 2500 nM
potency estimated from few doses (RET; compound concentrations: 100 nM and 1000 nM (sheet 'Samples'), CATDS: 7.2475765263367006E-2): 1350 nM

COC(=O)Nc1nc2cc(Oc3ccc(NC(=O)Nc4cccc(SC)c4)cc3)ccc2[nH]1.Cl [GW697999A]
potency estimated from few doses (DDR1): 194 nM
potency estimated from few doses (DDR2): 618 nM
potency estimated from few doses (FLT3; [1]): 332 nM
potency estimated from few doses (PIK3CA; [1]): 205 nM
potency estimated from few doses (PIK3CD): 92.1 nM
potency estimated from few doses (SMC4): 2010 nM
potency estimated from few doses (ZAK): 1910 nM
